Test results as given in ChEMBL document CHEMBL4513216, “Probing the Open Global Health Chemical Diversity Library for Multistage-Active Starting Points for Next-Generation Antimalarials” (ACS Infect Dis, 2020).
Out of some 65,000 compounds screened, about 2,100 (3.2%) showed an effect of 50% or more. The median lay at about -52%. The sample as a whole holds a higher share of strong results than the screen did.

Test system: Plasmodium falciparum
Test: Screen against P. falciparum Asexual Blood Stage (ABS), at 5uM
Type: functional, Dd2
Settings: tested at 5 uM

SMILES	INHIBITION [%]
Cn1nc(C(=O)NCc2cccnc2)c2c1CCS(=O)(=O)C2	-148
COc1ccc(OCCc2sc(C3(O)CCCNCC3)nc2C)cc1 (stereo not given)	5.84
Cc1cc(N(Cc2cccs2)C2CC2)n2nc(C(F)(F)F)nc2n1	67.3
Cn1cnc(S(=O)(=O)N2CCCc3cc(F)cc(F)c32)c1Cl	-84.8
CCS(=O)(=O)N1CCc2cc(C(=O)NC)c(NCC3CC3)nc2CC1	-28
CN(C)S(=O)(=O)N1CC[C@]2(O)CCN(CCCc3cccnc3)C[C@@H]2C1	-62.2
Cc1cccc2c1ccn2CCC(=O)Nc1c2c(nn1C)CSC2	-53.4
CCNC(=O)C1CCN(c2cc(-c3ccccc3)nc3ccnn23)C1 (stereo not given)	-26.4
Cc1ccc2c(c1)CN(C(=O)c1ccccc1F)C(CN(C)C)CO2 (stereo not given)	50.4
COc1cccc(CNC2CCc3ccc(C)cc32)n1 (stereo not given)	60.8
COc1cccc(C2(C(=O)NC3CCc4nccn4C3)CCCC2)c1 (stereo not given)	53.3
O=C(CC1CC1)N[C@@H]1CN(C(=O)c2ccsc2)C[C@@H]2CCCO[C@@H]21	-17.8
CN(Cc1ccccc1-n1cccn1)c1nc(N)nc2c1CCNCC2	-13.4
COCCNC(=O)c1ccc2c(=O)n3c(nc2c1)CCCC3	-68
c1cnn(Cc2cnc3n2CCN(CC2CCCCC2)C3)c1	4.97
CCc1cnc(N)nc1NCCN1CCCCC1	51.1
Cc1cccc(C)c1Oc1ncccc1CNC(=O)C1COC(=O)N1 (stereo not given)	-180
OCCOc1ccccc1CN1CCCC(O)(CO)C1 (stereo not given)	-48.1
O=C(Cc1ccc2c(c1)CCCC2)N[C@@H]1CC[C@@H](n2ccnc2)[C@@H]1O	-119
Cc1nc(CN(C)CC2CCCN(CCc3ccc(Cl)cc3)C2)n(C)n1 (stereo not given)	54.3
Cc1nn(C)c2nc(N3CCNC(=O)C3Cc3ccccc3)sc12 (stereo not given)	-81.9
O=C1NCCCC12CCN(Cc1ccc(SC3CCCCC3)o1)C2 (stereo not given)	56.4
Cc1ccc(CN(CCCN2CCOCC2)Cc2cnn(C)c2)o1	-2.55
N#CC1(C(=O)N2C[C@@H]3CC[C@H]2CN(Cc2cscn2)C3)CCOCC1	-81.2
CN(CC(O)CO)c1nc(-c2cccnc2)nc2c1CCNC2 (stereo not given)	-79.7

SMILES	INHIBITION [%]
CC(=O)NCC(=O)N1CCn2cc(CN3CCCCC3)nc2C1	-144
COc1ncccc1CNCc1c(C(C)C)nn(C)c1OC	-29.9
CCCN1CCC(NC(=O)c2csc(C)c2-c2ccccc2)CC1	28.9
CN1C(=O)CN(C(=O)c2ccc(=O)n(C)c2)c2ccccc21	-50.5
CN1CCCC(c2nccnc2-c2cccc(Cl)c2)C1 (stereo not given)	45.1
Cc1nccc(NCc2cncc3c2CCN(S(C)(=O)=O)C3)n1	-102
COCCN1CCCCC12CC(=O)N(c1cccc(C#N)c1)C2 (stereo not given)	-132
NCCSc1nccc(-c2cnc(C3CC3)nc2-c2ccco2)n1	-39.7
CC(C)c1nc(O)c2nnn(C[C@@H]3CCCN(Cc4cccs4)C3)c2n1	-32.9
COCCCNC(=O)Cc1nc(-c2ccncc2)n[nH]1	-95.8
c1cncc(OCc2n[nH]c3c2CN(Cc2cccs2)C3)c1	-109
O=C(CC1CN(Cc2ccccc2)CCO1)NCCN1CCOCC1 (stereo not given)	-108
CN(Cc1n[nH]c2c1CCC2)c1nc(C2CCCC2)nc2c1CNC2	2.51
Oc1cc(CCC2CCCCN2)cc(-c2cccnc2)c1 (stereo not given)	69
COc1cc(-c2cccc3c2OC(CN)C3)ccc1O (stereo not given)	38
N#CCCN(C(=O)CN1CCCC1c1ccsc1)c1ccccc1 (stereo not given)	1.81
CC(C)C(=O)NCCc1nc(-c2ccncc2)n[nH]1	-11.5
Cc1cc2c(cc1C)C(NC1CC1)CCCO2 (stereo not given)	-3.02
Fc1cccc(Cl)c1Cn1ncnc1CSCCN1CCCC1	61.7
Cc1nc(CN2CC[C@@H]3[C@@H](CCC(=O)N3CCc3c[nH]cn3)C2)co1	-58.8
Clc1cc(CN2CCCC(Cn3cncn3)C2)c2ncccc2c1 (stereo not given)	39.2
CC1CCN(S(=O)(=O)c2cccnc2)c2ccccc2S1 (stereo not given)	55
Cc1nnc(SCCCNc2cc(C3CC3)ncn2)s1	-39.6
CCc1nc(NCCc2c(C)nn(CC)c2C)c2cnn(C)c2n1	-95.2
c1ccc(N2CCC(NCc3cccc4cn[nH]c34)C2)cc1 (stereo not given)	-37.2
